Assay outcomes (PubChem)
Only some compounds are listed: those with a hit (about 1.1% of all), similar ones and a draw of the others.
MBNL1 CUG block = inhibitors of human MBNL1 binding to CUG repeat RNA | 280,000 tested, 0.036% active | Q9NR56 | Potency, µM (series often up to 57.5 µM), hits mostly inhibitors | TR-FRET MBNL1-His/biotin-(CUG)12 binding, 665/545 ratio; active = well fitted inhibition curve with a large enough effect in the signal ratio, with a control signal flat, not every such curve was filed as active; inconclusive = small, poorly fitted or top-dose-only effect, or effect the other way, or a change in a side signal; inactive = no such curve, though single readings can be large or run the other way; the % refers to the signal ratio
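TR-FRET readout: Ex 340 nm, 665/545 nm emission ratio, normalized to buffer-only (basal) and MBNL1-(CUG)12 controls. Complex of MBNL1-His with Biotin-(CUG)12, compounds 92 nM–58 uM, incubated 60 min at room temperature.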
Six1-Eya2 inh = inhibitors of human Six1/Eya2 interaction. AlphaScreen GST-Six1/His-Eya2 binding, biochemical; active compounds read low. activity change, % (concentration not given with the values). AID 651725. 360,000 tested, 0.56% active. Q15475+O00167
Target sequence (O00167 whole entry, looked up): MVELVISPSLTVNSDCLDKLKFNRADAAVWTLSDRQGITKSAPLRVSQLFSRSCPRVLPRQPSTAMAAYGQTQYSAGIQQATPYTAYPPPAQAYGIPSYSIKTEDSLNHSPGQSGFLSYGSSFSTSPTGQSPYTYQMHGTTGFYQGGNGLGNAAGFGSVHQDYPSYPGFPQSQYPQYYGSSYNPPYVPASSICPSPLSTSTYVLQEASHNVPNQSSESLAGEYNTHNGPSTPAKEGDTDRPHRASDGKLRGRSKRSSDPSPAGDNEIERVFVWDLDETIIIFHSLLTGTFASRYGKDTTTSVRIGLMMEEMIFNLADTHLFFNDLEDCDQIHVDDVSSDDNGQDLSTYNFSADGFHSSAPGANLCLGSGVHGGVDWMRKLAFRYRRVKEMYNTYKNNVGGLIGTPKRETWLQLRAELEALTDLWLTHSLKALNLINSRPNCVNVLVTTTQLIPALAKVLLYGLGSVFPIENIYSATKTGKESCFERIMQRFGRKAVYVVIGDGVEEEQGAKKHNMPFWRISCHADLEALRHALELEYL
Target sequence (Q15475 whole entry, looked up): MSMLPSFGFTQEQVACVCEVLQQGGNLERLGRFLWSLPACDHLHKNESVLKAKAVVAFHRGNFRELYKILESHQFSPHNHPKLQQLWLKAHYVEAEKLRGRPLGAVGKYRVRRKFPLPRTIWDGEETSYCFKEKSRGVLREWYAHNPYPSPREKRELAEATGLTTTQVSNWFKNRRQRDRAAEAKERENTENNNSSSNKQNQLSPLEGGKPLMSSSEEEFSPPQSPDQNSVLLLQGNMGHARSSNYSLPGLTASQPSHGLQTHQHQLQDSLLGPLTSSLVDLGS
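Compounds are tested against tagged Six1 and Eya2 proteins bridged by glutathione donor and nickel acceptor beads; after a one-hour incubation at 37 °C without light, AlphaScreen emission is recorded.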
uPA surface inh = blocks generation of uPA at the cell surface; cell surface uPA generation assay, qHTS; Potency, µM (top dose mostly 38.3 µM), most hits filed as inhibitors; 330,000 tested, 0.31% active; AID 540303; active = well fitted inhibition curve with a large enough effect; inconclusive = small, poorly fitted or top-dose-only effect; inactive = no such curve, though single readings can be large or run the other way; tested in mouse RAW 264.7 cells; note: nearly all actives have a fitted effect of over 55% in size
Mito fusion yeast = blocks mitochondrial division or promotes mitochondrial fusion. S. cerevisiae fusion-defective mutant growth rescue, CellTiterGlo 48 h. Potency, µM (top dose mostly 46.1 µM), actives largely listed as activators. 320,000 tested, 0.23% active. AID 485298; active = well fitted activation curve with a large enough effect; inconclusive = small, poorly fitted or top-dose-only effect; inactive = no such curve, though single readings can be large or run the other way; note: nearly all actives have a fitted effect of over 45% in size
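Read-out: ATP-based luminescence (CellTiterGlo, 10 min ambient) reporting growth of fusion-defective ts yeast after 48 hours at 37C on glycerol/ethanol YPEG medium in the presence of compound.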
CtBP-E1A blk = inhibitors of CtBP/E1A interaction; 340,000 tested, 0.49% active; AlphaScreen GST-E1A/His-CtBP binding, 1536-well; active compounds read low; activity change, % (test concentration not listed)
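Homogeneous bead-based format: GST-tagged E1A captured on glutathione donor beads, His-tagged CtBP on nickel acceptor beads; compounds precede bead addition by 2 h at 37 °C.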
Numbers stand for hits; . = inactive; ? = inconclusive; / = no result given; ! = not confirmed by another sample. Cut-off read from the data, not from the text of the source, unless noted: active = activity change below about -65%; inconclusive = mostly about -30% to -63%; inactive = weaker than that.

SMILES	MBNL1 CUG block	Six1-Eya2 inh	uPA surface inh	Mito fusion yeast	CtBP-E1A blk
COc1cc(C(=O)N2CCN(c3ccc(C)cc3C)CC2)cc(OC)c1OC	.	.	3.16µM	.	.
COC(=O)[C@@]1(Cc2ccc(OC)cc2)[C@@H]2C(=CC(=O)[C@H]2CC(=O)C(=O)N2CCCC2)CN1C(=O)c1ccccc1	.	.	8.9µM	.	.
O=C(N/N=C/c1ccc(O)cc1O)c1ccc(NC(=O)C2CCCCC2)cc1	.	-71.7	?	.	-89.8
CCC(C)[C@@H](N)C(=O)N/N=C/c1cccc2nccnc12 (stereo not given in full)	/	-87	.	.	-71
CCOc1ccccc1N1CCN(C2=C(NS(=O)(=O)c3cccs3)C(=O)c3ccccc3C2=O)CC1	?	-65	.	.	-76
CCCCCOc1ccc(NC(=O)CSc2cccc3cccnc23)cc1	.	-92.0	.	.	-94.9
CC1(C(=O)NCc2ccccc2)CN(S(C)(=O)=O)CC(=O)N1CCCN1CCOCC1 (stereo not given)	/	.	/	/	.
Cc1ccc2c(=O)cc(C(=O)NCc3ccccc3)oc2c1C	.	.	.	13µM	/
COc1ccc(C(=O)/C=C2/C(=O)Nc3ccccc32)c(OC)c1	.	.	.	.	.
Cc1ccc(NC(=S)c2ccncc2)c(C)c1	.	.	?	.	/
CC(C)(C)NC(=O)C(c1ccc(-c2ccccc2)cc1)N(C[C@H]1CC[C@@H]([C@@H]2CC[C@H](CO)O2)O1)C(=O)c1ccccc1F (stereo not given in full)	/	.	.	/	.
O=C(O)c1ccnc2c(O)cccc12	/	/	/	.	/
Cn1nccc1-c1ccc(C(=O)NCc2ccc(Cl)cc2)c2occc12	/	.	/	/	.
O=C(Cn1cncn1)N/N=C/c1ccccc1O	.	-85.4	.	.	-94.5
CCOc1ccc(NC(=O)CN2CC(c3ccccc3)CC2=O)cc1 (stereo not given)	?	.	.	.	.
CCOc1ccc(S(=O)(=O)Nc2cc(SCC(=O)O)c(O)c3ccccc23)cc1	?	.	?	.	/
CN(CC(=O)Nc1ccc(OC(F)(F)F)cc1)C(=O)c1ccccc1SCC(=O)N1CCCC1	/	.	.	/	.
O=C(Nc1nccs1)c1nc[nH]c1C(=O)NCc1ccccc1	/	?	.	.	?
O=C(NCc1ccncc1)[C@@H]1CCCN1C(=O)[C@H]1CCCN1C(=O)c1cccc2ccccc12	/	.	/	/	.
CN1CCc2cc(O)c(O)cc2C(c2ccccc2)C1 (stereo not given)	/	.	.	?	.
COc1cc2nc(CN(C)Cc3ccc(C(C)(C)C)cc3)[nH]c(=O)c2cc1OC	.	.	3.5µM	.	/
COc1ccc(C(=O)NC2CCCc3c2cnn3-c2cc(F)cc(F)c2)c(OC)c1OC (stereo not given)	.	.	?	11µM	.
O=C(O)COc1ccccc1/C=N/NC(=O)c1cc(-c2ccccc2)nc2ccccc12	?	.	.	.	.
O=C(c1ccco1)N1CCN(C(=O)c2ccc(-c3ccccc3Cl)o2)CC1	/	.	.	.	.
COc1cc(OC)c(/C=C2\C(=O)Nc3ccccc32)c(OC)c1	/	.	7.94µM	.	.
SMILES	MBNL1 CUG block	Six1-Eya2 inh	uPA surface inh	Mito fusion yeast	CtBP-E1A blk
CCN1/C(=C/C(C)=C/c2sc3ccccc3[n+]2CC)Sc2ccccc21	?	-80!	.	.	?
COC(=O)N/N=C\C=C\c1ccc2c(c1)OCO2	?	.	.	.	.
O=C(O)CNC(=O)CC1S/C(=N/N=C2/NC(=O)CS2)NC1=O (stereo not given)	.	-66.8	.	.	?
COc1ccccc1NC(=O)c1csc2c1CCCC2	.	.	/	.	.
O=C(CSc1cccc2cccnc12)Nc1cccc(S(=O)(=O)N2CCOCC2)c1	.	.	.	.	.
O=C(N/N=C/c1cc(Cl)cc(Cl)c1O)c1ccncc1	/	-91.7	3.16µM	.	/
COC(=O)C[C@H]1C[C@H]2c3cc(NC(=O)Nc4ccc(F)cc4)ccc3O[C@H]2[C@@H](CO)O1	/	.	/	/	.
COC(=O)C[C@H]1CC[C@@H](NC(=O)C2CC2)[C@@H](CO)O1	/	.	/	/	.
COc1ccc(C(C)C)cc1-c1cccc2nncn12	/	.	/	/	.
COC(=O)c1ccc(OC(=O)c2cccs2)cc1	/	-68	.	.	.
O=C1c2ccccc2C(c2nnnn2-c2ccc3c(c2)OCCO3)N1CCCN1CCOCC1 (stereo not given)	/	.	/	/	.
CC(C)C/C(O)=C/c1nc2cc(Cl)ccc2oc1=O	.	.	1.41µM	.	.
COc1ccc2c(c1)C1C=CCC1C(c1cc3c(cc1Br)OCO3)N2 (stereo not given)	.	?	/	.	?
